Screening results as filed in PubChem BioAssay.
mIDH1 inhibitor: inhibitors of human mutant IDH1 R132H; IDH1-R132H enzyme, NADPH consumption, diaphorase/resazurin fluorescence; Potency, µM (titrated, usually from 76.6 µM), hits mostly inhibitors; 0.093% of 390,000 active; AID 602179; also: nearly all actives have a fitted effect of over 65% in size
Target sequence (O75874 whole entry R132H, stated change not applied): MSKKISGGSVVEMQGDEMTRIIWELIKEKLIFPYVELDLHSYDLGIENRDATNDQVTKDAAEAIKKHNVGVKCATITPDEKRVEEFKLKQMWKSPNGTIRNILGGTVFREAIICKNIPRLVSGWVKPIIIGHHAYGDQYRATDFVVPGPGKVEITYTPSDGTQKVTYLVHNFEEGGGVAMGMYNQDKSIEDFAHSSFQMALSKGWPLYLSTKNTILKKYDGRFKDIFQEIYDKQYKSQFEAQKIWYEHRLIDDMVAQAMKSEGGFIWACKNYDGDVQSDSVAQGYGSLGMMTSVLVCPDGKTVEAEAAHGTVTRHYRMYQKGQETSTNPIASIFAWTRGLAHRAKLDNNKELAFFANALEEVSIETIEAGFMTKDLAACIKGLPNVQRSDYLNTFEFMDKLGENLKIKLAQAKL
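IDH1-R132H (0.5 ug/mL) preincubated 30 min with compound, then NADPH (0.016 mM) and alpha-KG (2 mM) added; 80 min at RT, pH 7.5. Remaining NADPH coupled via diaphorase/resazurin to fluorescence (540/590 nm); concentration-response curves normalized to no-enzyme control.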
Giardia killer: Giardia lamblia killing | 0.15% of 340,000 active | activity change, % at 7.66 µM, hits read low | Giardia lamblia trophozoite viability; in the data active = activity change below about -80%; inconclusive = between about -30% and that limit;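 also: parasites exposed to compound for two days anaerobically before the ATP read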
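Giardia trophozoites, 100 cells per well, were exposed to compounds for 48 hrs at 37 deg C under anaerobic conditions; viability was then read as ATP content by bioluminescence after 15-30 min at room temperature.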
BRCA1 expr up: increases BRCA1 expression; 1.1% of 380,000 active; Potency, µM (titrated, usually from 46.1 µM), hits mostly activators; MCF7-BRCA1-FFLuc reporter, luminescence, 48 h; response scale: scaled: vehicle 0%, 10 µM genistein 100%; also: nearly all actives have a fitted effect of over 80% in size
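MCF7-BRCA1-FFLuc cells, 2000/well in phenol-red-free MEM, attached 2 h then treated 48 h at 37 C. Luciferase luminescence read 15 min after reagent; normalized to genistein maximum activation (10microM) and DMSO, concentration-response fitted.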
TrxR1 inh: inhibitors of rat thioredoxin reductase 1. O89049. recombinant rTrxR1, NADPH fluorescence consumption, selenite substrate. Potency, µM (top dose mostly 114 µM), most hits filed as inhibitors. 1% of 390,000 active. AID 588453; also: nearly all actives have a fitted effect of over 65% in size
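Rat TrxR1 (90 nM in the dispensed reagent) was pre-reduced with 400 uM NADPH for 5 min at room temperature, then incubated with compound for 15 min. After 400 uM selenite was added, NADPH fluorescence (Ex 340/Em 450 nm) was followed for 8 min.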
TrxR1 substrate: rat thioredoxin reductase 1 substrate activity | purified TrxR1 substrate turnover, NADPH consumption readout | 0.01% of 390,000 active | O89049 | Potency, µM (doses to about 114 µM) | AID 588456; also: nearly all actives have a fitted effect of over 50% in size
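Rat TrxR1, dispensed at 90 nM, was prereduced with 400 uM NADPH (final) for 5 min at ~22 deg C, then incubated with compound 15 min before 400 uM selenite. A first-read NADPH fluorescence drop versus no-compound background flagged substrates.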
IL-2 act: IL-2 activation. IL-2 activation reporter assay, cell-based qHTS; stimulated with anti-CD3/CD4/CD28 beads; in transgenic mouse T cells. activation, % (series mostly up to about 46 µM). 0.065% of 360,000 active; in the data active = activation above about 50%; inconclusive = mostly about 30% to 49%
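Readout: EGFP and DsRed signals by fluorescent plate cytometry. Unstimulated transgenic mouse T cells received compound 60 min before antibody-bead stimulation, then incubated 18 h at 37 degrees C.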
Resorufin autofl: counter-screen for mutant IDH1 inhibitors: fluorescence interference | 750 tested, under 10 active | shares compounds with mIDH1 inhibitor | Resorufin detection reagent fluorescence interference, cell-free | inhibition of signal, % at 51.2 µM
IDH1 WT: inhibits human wild-type IDH1, mutant selectivity check; shares compounds with mIDH1 inhibitor; WT IDH1 enzyme, NADPH diaphorase/resazurin fluorescence; Potency, µM (top dose mostly 115 µM), most hits filed as inhibitors; 9% of 750 active; AID 623995; also: nearly all actives have a fitted effect of over 55% in size
Target sequence (O75874 whole entry, looked up): as the sequence (O75874 whole entry R132H, stated change not applied) above, with H132R counted along it
mIDH1 confirm: mutant IDH1 (human) inhibition, confirmed. shares compounds with mIDH1 inhibitor. IDH1 R132H enzyme, NADPH diaphorase/resazurin fluorescence. Potency, µM (series often up to 76.6 µM), actives largely listed as inhibitors. 83% of 750 active. AID 624002; also: nearly all actives have a fitted effect of over 50% in size
Numbers stand for hits; – = inactive; ? = inconclusive; · = no result shown; [ ] = dose if it differs, or a comment. A selection: hits, their analogues and other compounds. The true share with any hit is near 2.2%. Unless noted, calls follow the shape of the dose curve; as a rule, active = well fitted curve in the direction sought with a large enough effect; inconclusive = small, poorly fitted or top-dose-only effect, or another doubt; inactive = no such curve, though single readings can be large; an effect the other way counts as inactive or inconclusive.

SMILES | mIDH1 inhibitor | Giardia killer | BRCA1 expr up | TrxR1 inh | TrxR1 substrate | IL-2 act | Resorufin autofl | IDH1 WT | mIDH1 confirm
CCN1CCN(c2cc3c(cc2F)c(=O)c(S(=O)(=O)c2cc(C)cc(C)c2)cn3CC)CC1 | – | · | · | – | – | · | · | · | ·
Cc1ccc(-n2ncc3c(NCCCN4CCOCC4)ncnc32)cc1C | – | · | · | – | – | · | · | · | ·
Cc1cc(Cl)ccc1OCC(=O)N(Cc1ccco1)Cc1ccco1 | – | · | · | – | – | · | · | · | ·
COc1cc(OC)c(NC(=O)N2CCSc3ccccc32)cc1Cl | – | · | · | – | – | · | · | · | ·
CCCOc1ccc(Oc2nc(NCC(C)C)nc(N(C)C)n2)nn1 | – | · | · | – | – | · | · | · | ·
O=C(O)CCn1c(=O)n(CCC(=O)O)c(=O)n(CCC(=O)O)c1=O | ? | – | – | – | – | – | – | – | –
COc1ccc(Cn2ccn(Cc3cccc(Cl)c3)c(=O)c2=O)cc1 | – | · | · | – | – | · | · | · | ·
C=CCn1c(O)c(N=NC(=O)CNC(=O)/C=C/c2ccc(OC)cc2)c2ccccc21 | – | – | – | – | – | – | · | · | ·
CCOc1ccccc1CNC(=O)c1ccc(CS(=O)Cc2cccc(Cl)c2)o1 (configuration not stated) | – | · | · | ? | – | · | · | · | ·
C(=C\c1ccnc2ccccc12)/c1ccc(N2CCOCC2)cc1 | · | · | – | – | – | · | · | · | ·
CC(=O)N1CCc2c(sc3c2c(=O)n(-c2cccc(Cl)c2C)c(=O)n3Cc2ccccc2C)C1 | ? | · | – | – | – | · | – | 40µM | 28µM
CCn1cc(C(=O)NCc2ccco2)c(=O)c2cc(S(=O)(=O)N3CCC(C)CC3)ccc21 | 33µM | – | – | – | – | – | – | – | 18µM
C=CCOc1ccc(Br)cc1/C=C1/SC(=Nc2ccc(C(=O)O)cc2)NC1=O | 52.1µM | – | – | ? | – | – | – | 70.8µM | 28.2µM
Cc1ccc(SCc2[nH]nc3c2C2(CCSCC2)C(C#N)=C(N)O3)cc1 | – | – | – | – | – | – | · | · | ·
COc1ccc(/C=C/C(=O)NC(=S)N2CCOCC2)cc1 | – | – | – | – | – | – | · | · | ·
COc1cccc2c1Oc1ncccc1N(C(=O)Nc1cccc(Cl)c1)C2 | – | · | · | – | – | · | · | · | ·
CC(C)c1cnc2c(c1SCC(=O)Nc1cccc(F)c1)c(=O)n(C)c(=O)n2C | – | · | · | – | – | · | · | · | ·
S=c1[nH]nc(-c2ccccc2)n1/N=C/C=C/c1ccco1 | – | – | – | – | – | – | · | · | ·
O=C(NC1CCCC1)C(c1ccsc1)N(C(=O)Cc1cccs1)c1ccccc1 (configuration not stated) | ? | – | – | – | – | – | – | – | 2.82µM
COc1ccccc1-c1noc(CSc2nnc(Cc3ccccc3)n2-c2ccc(C)c(C)c2)n1 | ? | · | · | – | – | · | – | – | ?
N#CC1=C(N)C(C#N)(C#N)[C@H](c2c(F)cccc2F)[C@H]2CC3(CC=C12)OCCO3 | – | – | – | ? | – | – | · | · | ·
CC(C)OC(=O)c1nn2c(C(F)(F)F)cc(-c3ccco3)nc2c1Cl | – | – | – | –[11.4 µM] | – | – | · | · | ·
CCCOc1ccc(C2C(=O)N(C3CCCCCC3)CC(=O)N2Cc2ccccc2OC)cc1OC (configuration not stated) | – | · | · | – | – | · | · | · | ·
CC(=O)Oc1ccc2c(=O)c(Oc3ccccc3[N+](=O)[O-])coc2c1 | ? | ? | – | – | – | – | – | – | 28µM
CC(C)C[C@@H](CN1CCC[C@@H]1CN1C(=O)C(=O)NC[C@@H]1Cc1ccccc1)N1C[C@H](Cc2ccccc2)N(CC2CCCCCC2)C(=O)C1=O | 40µM | – | – | – | – | – | – | – | 20µM
SMILES | mIDH1 inhibitor | Giardia killer | BRCA1 expr up | TrxR1 inh | TrxR1 substrate | IL-2 act | Resorufin autofl | IDH1 WT | mIDH1 confirm
NNC(=O)c1csc(Cc2c(Cl)sc3ccc(Cl)cc23)n1 | 52µM | – | – | – | – | – | – | – | –
CCn1c(=NC(=O)CCS(=O)(=O)c2ccccc2)sc2cccc(OC)c21 | – | – | – | – | – | – | · | · | ·
CC(C)c1ccc(NC(=O)C(c2ccccc2)N(Cc2ccco2)C(=O)CC2NC(=O)NC2=O)cc1 (configuration not stated) | ? | – | – | – | – | – | – | – | ?
CCCC(=O)C1=C(c2ccc(C)cc2)N(C(=O)CCC)n2cnnc2S1 | 40µM | · | · | – | – | · | – | – | 40µM
c1ccc(N(c2ccccc2)c2nc(-n3ccnc3)nc(-n3ccnc3)n2)cc1 | ? | – | – | – | – | – | – | – | 25µM
Cc1ccc(Sc2ccc(NC(=O)CCl)cc2)cc1C | ? | – | – | ? | – | – | – | ? | 40µM
COc1ccc(-c2nn3c(-c4ccccc4C)nnc3c3ccccc23)cc1 | ? | · | · | – | – | · | – | – | 22.4µM
O=C(NC1CCCC1)C(c1ccncc1)N(C(=O)Cc1cccs1)c1ccccc1 (configuration not stated) | ? | – | – | – | – | – | – | – | ?
CCOc1cc(/C=C2/C(=O)ON=C2C)ccc1OCc1ccccc1F | 21µM | – | – | –[11.4 µM] | –[11.4 µM] | – | – | ? | 28µM
Cc1nc(Nc2ccc(S(N)(=O)=O)cc2)sc1C(=O)Nc1ccccc1 | – | – | – | – | – | – | · | · | ·
Cc1nc2ncnn2c(C)c1CCC(=O)NCc1ccc(Cl)cc1 | – | · | – | – | – | · | · | · | ·
Cc1ccccc1N(C(=O)Cc1c[nH]c2ccccc12)C(C(=O)NC1CCCCC1)c1ccco1 (configuration not stated) | ? | – | – | – | – | – | – | – | 13µM
